Data from PubChem BioAssay.
Potency and affinity values are given separately. Activity calls are given as the source filed them. No cut-off is given here; in the data, nearly all actives have IC50 up to about 0.91 µM.

Molecular target: Calcium-dependent protein kinase 4 (Plasmodium falciparum (isolate 3D7)) (UniProt Q8IBS5)
Assay: PfCDPK4 kinase inhibitors, biochemical, TCAMS library (AID 1159588)
Settings: recombinant PfCDPK4, Kinase-Glo ATP depletion luminescence

Sequence of Calcium-dependent protein kinase 4 (Plasmodium falciparum (isolate 3D7)) (Q8IBS5 whole entry, looked up): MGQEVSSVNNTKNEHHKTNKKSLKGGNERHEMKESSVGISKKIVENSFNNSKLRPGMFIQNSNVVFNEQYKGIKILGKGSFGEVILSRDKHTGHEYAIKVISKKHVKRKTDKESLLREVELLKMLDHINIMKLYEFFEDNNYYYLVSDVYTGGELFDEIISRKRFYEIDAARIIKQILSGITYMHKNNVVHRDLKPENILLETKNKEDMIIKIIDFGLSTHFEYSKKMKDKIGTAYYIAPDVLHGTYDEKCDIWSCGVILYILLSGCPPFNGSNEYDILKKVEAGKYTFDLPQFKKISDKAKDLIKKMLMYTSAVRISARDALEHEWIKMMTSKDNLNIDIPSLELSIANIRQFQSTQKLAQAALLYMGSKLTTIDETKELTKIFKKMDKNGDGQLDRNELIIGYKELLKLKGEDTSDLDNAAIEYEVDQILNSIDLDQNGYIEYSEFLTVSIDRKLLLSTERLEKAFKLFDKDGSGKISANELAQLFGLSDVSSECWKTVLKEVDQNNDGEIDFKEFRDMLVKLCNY

outcome, inactive:
Cn1c2c(c3ccccc31)CN(CCC1(c3ccc(Cl)c(Cl)c3)CN(C(=O)Cc3ccccc3)CCO1)CC2 (stereo not drawn)
O=C(NCc1ccc(F)cc1)Nc1ccc(-c2cccc(-c3nc4ccc(F)cc4[nH]3)c2)cc1
COc1ccc(/C=C/C(=O)N2CCc3cc4nccc(N5CCN6CCC[C@H]6C5)c4cc32)cc1
CS(=O)(=O)Nc1cccc(-c2cnc3[nH]cc(-c4cc(N)cc(C(=O)O)c4)c3c2)c1
CCN(CC)CCN(Cc1ccc(-c2ccc(C(F)(F)F)cc2)cc1)C(=O)Cn1c(CCc2ccc(F)c(F)c2F)nc(=O)c2cccnc21
Cc1cc(N2CCOCC2)nc2ccc(NC(=O)c3ccc(Cl)c([N+](=O)[O-])c3)cc12
CCOc1cccc(C(=O)Nc2ccc(-c3nc4ccccc4[nH]3)cc2)c1
O=C(NCCCCN1CCC(c2ccc([N+](=O)[O-])cc2)CC1)c1ccc(NC(=O)c2ccc(Cl)cc2)cc1
O=C(Nc1cccc(-c2ccc(CN3CCNCC3)cc2)c1)c1cccc(Cl)c1
Cc1cc(N(C)C)nc(Nc2ccc(NC(=O)C(C)Oc3ccccc3)cc2)n1 (stereo not drawn)
CCN(CC)CCN(Cc1ccc(-c2ccc(C(F)(F)F)cc2)cc1)C(=O)Cn1c(CCc2ccc(F)cc2)nc(=O)c2sccc21
Cc1ncc([N+](=O)[O-])n1CCOC(=O)NC(NCC1COc2ccccc2O1)C(Cl)(Cl)Cl (stereo not drawn)
COC(=O)c1ccc(CN2CCC(N(Cc3cccc(Oc4ccccc4)c3)S(=O)(=O)c3ccc(NC(C)=O)cc3)CC2)cc1
